Hits are enriched below; roughly 10% of the tested compounds scored in any of these assays.
HP1b binding inh – inhibitors of HP1-beta chromodomain binding to methylated histone tails; AlphaScreen HP1-beta / biotin-H3K9me3 peptide binding; P83916; Potency, µM (highest dose often 114 µM), inactives show at the top dose activity change, negative = inhibition, hits mostly inhibitors; actives 0.56% (n = 390,000); AID 540317; also: potency is read from the fitted curve at half-maximal effect; nearly all actives have a fitted effect of over 70% in size
Target sequence (P83916 whole entry, looked up): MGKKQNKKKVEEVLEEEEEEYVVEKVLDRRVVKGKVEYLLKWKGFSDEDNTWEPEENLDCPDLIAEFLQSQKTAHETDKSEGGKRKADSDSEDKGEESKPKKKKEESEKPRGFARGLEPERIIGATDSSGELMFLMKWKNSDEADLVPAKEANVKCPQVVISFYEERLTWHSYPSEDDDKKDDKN
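AlphaScreen: HP1-beta (50 nM) preformed 30 min with biotin-H3(1-18)K9me3 peptide (50 nM) in PBS pH 7.4, 0.01% Tween-20. Compound added for 30 min at RT, then streptavidin donor/nickel chelate acceptor beads (10 ug/mL) for 30 min.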
BAZ2B block – BAZ2B (human) inhibition; Q9UIF8; AlphaScreen BAZ2B-H3K14Ac peptide displacement; Potency, µM (series often up to 114 µM), for the others: at the top dose activity change, negative = inhibition, usual class: inhibitors; actives 4.4% (n = 360,000); AID 504333; also: potency is read from the fitted curve at half-maximal effect; % is scaled to controls: 0 for no effect and ±100 for the full control effect; nearly all actives have a fitted effect of over 60% in size
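Compounds, titrated to a top concentration of 110 uM, were incubated 30 min at room temperature with preformed BAZ2B/acetyl-K14 H3 peptide complex (50 nM each). Proximity signal was measured by AlphaScreen after 20 min with beads.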
CtBP-E1A blk – inhibitors of CtBP/E1A interaction | AlphaScreen GST-E1A/His-CtBP binding, 1536-well; active compounds read low | AID 651724 | activity change, % (test concentration not listed) | actives 0.49% (n = 340,000); in the data active = activity change below about -65%; inconclusive = mostly about -30% to -63%; also: % is scaled to controls: 0 for no effect and ±100 for the full control effect
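GST-E1A and His-tagged CtBP (125 nM each as 5X stock) were preincubated with pin-transferred compound for 2 h at 37 °C in the dark, then glutathione donor and nickel acceptor beads were added for 1 h before AlphaScreen reading.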
G9a inh – blocks human histone lysine methyltransferase G9a. G9a H3K9 monomethylation, AlphaScreen, 2 h. Q96KQ7. Potency, µM (doses to about 102 µM), inactives show top-dose activity, negative = inhibition, most hits filed as inhibitors. actives 8.8% (n = 350,000); also: potency is read from the fitted curve at half-maximal effect; % is scaled to controls: 0 for no effect and ±100 for the full control effect; nearly all actives have a fitted effect of over 75% in size
Target sequence (Q96KQ7 913-1193 limits assumed): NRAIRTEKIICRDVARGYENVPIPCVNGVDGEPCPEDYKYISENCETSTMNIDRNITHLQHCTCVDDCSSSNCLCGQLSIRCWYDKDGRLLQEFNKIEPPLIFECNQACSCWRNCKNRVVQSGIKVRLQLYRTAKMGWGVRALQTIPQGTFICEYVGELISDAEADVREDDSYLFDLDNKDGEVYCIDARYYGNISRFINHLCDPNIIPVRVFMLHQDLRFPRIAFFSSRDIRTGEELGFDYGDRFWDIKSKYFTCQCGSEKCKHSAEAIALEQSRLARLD
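Enzyme 20 nM + cpd, 15 min RT; add b-H3K9 pep 500 nM / SAM 20 uM; 2 h RT; anti-H3K9me1 Ab 0.5 ug/mL + SA donor / anti-rabbit acceptor beads 20 ug/mL each, 10 min; AlphaScreen read.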
JMJD2A Tudor – inhibitors of human JMJD2A Tudor domain; Potency, µM (doses to about 114 µM), for inactives: top-dose activity change, negative = inhibition, usual class: inhibitors; actives 4.4% (n = 390,000); AID 504339; AlphaScreen JMJD2A-Tudor / H3K4me3 peptide binding; also: potency is read from the fitted curve at half-maximal effect; % is scaled to controls: 0 for no effect and ±100 for the full control effect; nearly all actives have a fitted effect of over 50% in size
Six1-Eya2 inh – inhibitors of human Six1/Eya2 interaction; Q15475+O00167; actives 0.56% (n = 360,000); AlphaScreen GST-Six1/His-Eya2 binding, biochemical; active compounds read low; activity change, % (no concentration beside the values); in the data active = activity change below about -65%; inconclusive = mostly about -30% to -63%; also: % is scaled to controls: 0 for no effect and ±100 for the full control effect
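AlphaScreen with GST-Six1 and His-Eya2 (5X mix: 250 nM and 500 nM), glutathione donor and nickel acceptor beads; buffer 50 mM Tris pH 8.0, 300 mM NaCl, 1 mM TCEP; 1 h at 37 C in the dark.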
Starred values were filed as active, the others as inactive; ? = inconclusive; . = no result shown; ! = a repeat was not active; [ ] = dose if it differs, or a comment. Unless noted, calls follow the shape of the dose curve; as a rule, active = well fitted inhibition curve with a large enough effect; inconclusive = small, poorly fitted or top-dose-only effect; inactive = no such curve, though single readings can be large or run the other way.

SMILES	HP1b binding inh	BAZ2B block	CtBP-E1A blk	G9a inh	JMJD2A Tudor	Six1-Eya2 inh
Cc1cc(C)c(C)c(OCCN2CC(C)OC(C)C2)c1 (stereo unspecified)	?	32µM*	8	1.8µM*	5.6µM*	-5
O=C(CCNC(=O)c1ccc(Br)cc1)Nc1ccccc1N1CCCCC1	16%	-2%	2	56µM*	-7%	-1
COc1cc(/C=N/N=C2/C(=O)Nc3ccccc32)ccc1O	-36%	?	-23	?	?	-25
Cc1ccccc1-n1c(O)cc(=O)[nH]c1=S	29%	-21%	1	45µM*	1%	3
C=CCC[C@@H](Cc1ccc(F)cc1)C(=O)OC[C@H](Cc1c[nH]c2ccccc12)NC(=O)[C@H](CC=C)CC(=O)N(CCO)Cc1ccccc1	-5%	.	-9	.	?	-7
NNc1nc2cc3c(cc2s1)OCCO3	25%	?	.	71µM*	-3%	2
CCN(CC)S(=O)(=O)c1ccc2c(c1)N(CC(=O)Nc1ccc(C)cc1C)C(=O)C1CCCN21 (stereo unspecified)	50%	-15%	.	14µM*	-16%	.
COc1ccc(OCCOC(=O)CNC(=O)c2cccc(C)c2)cc1	13%	13%	0	50µM*	-2%	12
CC(C)CC(=O)N1CCN(Cc2cccc(F)c2)CC1	?	56µM*	1	-46%[12.7 µM]	4.5µM*	6
CCOC(=O)C1Nc2ccc(C)cc2C2C=CCC12 (stereo unspecified)	-16%	.	.	.	56µM*	-3
CCCOc1ccc(N2C(=O)CC(N3CCN(c4ccccc4OC)CC3)C2=O)cc1 (stereo unspecified)	44%	-22%	-4	45µM*	-13%	-7
COc1cc(C(C)=O)ccc1Oc1ccc(S(=O)(=O)N2CCOCC2)cn1	23%	12%	-8	3%[59 µM]	-6%	0
O=c1c(C(c2ccc(Br)cc2)c2c(O)nc3n(c2=O)CCS3)c(O)nc2n1CCS2	39%	-16%	2	?	-16%	-5
CCOC(=O)CC1C(=O)NCCN1C(=S)Nc1ccccc1 (stereo unspecified)	31%	1%	-10	-17%[59 µM]	4%	3
CCOC(=O)C1=NN(c2ccccc2)C(=O)/C1=C\c1ccc(N(C)C)cc1	5.6µM*	10µM*	-1	?	8.9µM*	-5
CC(C)Oc1ccc(S(=O)(=O)N2CCCCC2)cc1NC(=O)C1=NN(c2ccccc2)C(=O)CC1	.	.	4	.	.	-7
CCOc1ccc(C(C)=O)cc1N1C(=O)C2C3C=CC(O3)C2C1=O (stereo unspecified)	28µM*	?	1	?	20µM*	2
CCCCN1C[C@H](CSC)[C@@H](CC(=O)Nc2ccc(Br)cc2)C1=O	.	.	-20	.	.	-6
Cc1nc(CC(=O)Nc2ccc(C(N)=O)cc2)cs1	25%	-5%	.	-3%[59 µM]	-16%	.
CSc1ccc(S(=O)(=O)NCC(=O)OC(C)C(=O)NCc2ccccc2)cc1[N+](=O)[O-] (stereo unspecified)	-2%	-5%	22	-6%	-27%	-3
C=C(C)[C@@H]1CC=C(CN2CCN(Cc3ccccc3)CC2)CC1	6%	?	-10	50µM*	?	-7
CC(=O)Nc1nc2ccc(C(=O)NCCOC(=O)C3CCCCC3)cc2s1	40%	-14%	-23	-32%	-5%	-8
Cc1cc(NC(=O)C(C)C)ncc1NC(=O)c1ccccn1	-7%	50µM*	10	18µM*	-15%	-1
Cc1nc(SCC(=O)NC(=O)NCCC(C)C)c2c(-c3cccs3)csc2n1	23%	-24%	1	27%[59 µM]	-8%	10
CC(C)(C)n1nnnc1C(c1cc2ccccc2o1)N1CCOCC1 (stereo unspecified)	.	.	-10	.	.	-3
SMILES	HP1b binding inh	BAZ2B block	CtBP-E1A blk	G9a inh	JMJD2A Tudor	Six1-Eya2 inh
COCCNC(=O)c1cc(S(=O)(=O)N2CCOCC2)ccc1SCc1cccc(OC)c1OC	42%	4%	1	28µM*	-3%	-2
Oc1cc(O)c2c(c1)O[C@H](c1ccc(O)c(O)c1)[C@@H](O)C2	20%	0%	-3	28µM*!	-10%	-11
OCCN1CCN(C(=S)c2ccc(Cl)cc2)CC1	?	6%	-3	?	-26%	9
O=C(c1cnccn1)N1CCc2ccccc2C1	44%	-38%	6	35%[59 µM]	0%	5
Cn1c2ccccc2c2ccc3c(c21)C(=O)C=CC3=O	11µM*	.	?	.	16µM*	?
CCOC(=O)CN1C(=O)NC2(CCCc3ccccc32)C1=O (stereo unspecified)	-1%	3%	4	10%	-2%	9
COCCN1C(=O)C(O)=C(C(C)=O)C1c1ccc(F)cc1 (stereo unspecified)	1%	79µM*	5	?	40µM*	-2
CC(C)n1c(SCCCc2ccccc2)nc2c1c(=O)[nH]c(=O)n2C	-10%	1%	0	35µM*	-2%	-3
Cc1nn(C)c(C)c1S(=O)(=O)N(CC(=O)NCCc1ccccc1)c1ccc(C(C)C)cc1	36%	-7%	.	-28%[59 µM]	-13%	.
CCOC(=O)c1noc2ncnc(NCc3ccccc3OC)c12	33%	0%	.	3%[59 µM]	-7%	.
S=c1[nH]nc(Cc2cccc3ccccc23)n1-c1ccccc1	8%	-34%	1	?	79µM*	-2
CCC(CC)c1nnc(NC(=O)C2CC(=O)N(C3CCCC3)C2)s1 (stereo unspecified)	-13%	3%	-3	11µM*	-4%	0
O=[N+]([O-])c1ccc2nc(SCc3cn4ccccc4n3)[nH]c2c1	18%	2%	5	10µM*	-19%	2
Cc1ccc(-c2cc(C(=O)N3CCN(c4ccc(O)cc4)CC3)c3ccccc3n2)cc1	?	.	.	.	28µM*	?
COc1ccc(CN2CCN(C(C)C(=O)N(C)Cc3cccc(F)c3)CC2)cc1OC (stereo unspecified)	?	18µM*	.	2µM*	4.5µM*	1
Cc1ccc(Nc2ncc3c(n2)CC(c2ccco2)CC3=O)c(C)c1 (stereo unspecified)	4%	0%	0	50µM*	-26%	-10
CC/C=C\C/C=C\C/C=C\CCCCCCCC(=O)O	11%	-5%	0	18µM*!	-27%	-7
N#CC1=C(S)N(c2ccccc2)C(c2ccc(-c3ccccc3Cl)o2)NC1=O (stereo unspecified)	?	?	3	?	?	-6
C/C=C/C(=O)Nc1cccc(C2=NOC3(C2)C[C@@H](C(N)=O)N(C(=O)C(c2ccccc2)c2ccccc2)C3)c1 (stereo partly specified)	11%	-18%	4	-6%[59 µM]	?	1
O=C(Nc1c(Cl)cccc1Cl)c1cccc2c1C(=O)N(C1CCCCC1)C2	28%	.	.	0%[59 µM]	-9%	.
CC(=O)OCC[n+]1c(C)n(-c2ccccc2)c2ccc(Cl)cc21	21%	1%	8	50µM*	?	0
COc1nccnc1NS(=O)(=O)c1ccc(NCc2cc(Br)ccc2O)cc1	?	?	-73*	45µM*	-36%	-77*

Source: PubChem BioAssay (National Center for Advancing Translational Sciences (NCATS))
